# Laboratory results taken from PubChem BioAssay AID434968 (Broad Institute, 2010).
# About 1,800 (86%) of roughly 2,100 compounds were called active. The rule behind the calls is not given here. So high a share suggests a set chosen from earlier hits. These entries were drawn from the full list.
# Assay: counter-screen: blocks GFP chromophore formation, dose response, counter-screen, biochemical, fluorescence, homogeneous (AID 434968)
# Conditions: cell-free GFP chromophore formation
row,SMILES,EC50
1,O=S(=O)(O)Oc1c[nH]c2ccccc12,0.78 µM (active)
2,CCOC(=O)C(CC)Sc1ncnc2c1nnn2-c1ccc(F)cc1 (configuration not stated),> 38 µM (inactive)
3,Cc1ccc(NC(=O)c2cnc(SCC(=O)NCC3CCCO3)n(C)c2=O)cc1 (configuration not stated),> 38 µM (inactive)
4,CCCCCCCCc1c(O)nc(-n2[nH]c(C)c(CCO)c2=O)[nH]c1=O,> 38 µM (inactive)
5,Cc1ccsc1/C=N/NC(=O)Cc1cc(=O)[nH][nH]1,6.88 µM (active)
6,COc1ccc(C2NC(=S)NC3=C2CCc2ccccc23)cc1OC (configuration not stated),22.7 µM (active)
7,CCOCC(=O)NCc1ccc2c(c1)cc(C)n2C,> 12 µM (inactive)
8,Cc1oc2cc([N+](=O)[O-])c(O)c([N+](=O)[O-])c2c1C(=O)c1ccc(Br)cc1,19.5 µM (active)
9,CC1=NN(Cc2ccccc2)C(=O)/C1=C/c1ccc(N(C)C)cc1,3.59 µM (active)
10,COC(=O)CC1=NN(c2nc(C)cc(C)n2)C(=O)C1,> 38 µM (inactive)
11,Cc1[nH][nH]c(=O)c1C(c1ccc2c(c1)OCO2)c1c(C)[nH][nH]c1=O,0.426 µM (active)
12,Cc1cc(C)n2nc(CNS(=O)(=O)c3c(F)c(F)c(F)c(F)c3F)nc2n1,10 µM (active)
13,O=C1NC(c2ccc(-c3ccccc3[N+](=O)[O-])o2)C(C(=O)c2ccc(Cl)cc2)C(O)(C(F)(F)F)N1 (configuration not stated),25.2 µM (active)
14,O=c1[nH]c2ccccc2n2c(-c3ccccc3)nnc12,26.2 µM (active)
15,Cc1c(-c2nn(C)c(=O)c3ccccc23)oc2ccc(F)cc2c1=O,6.81 µM (active)
16,Cc1cc(C(=O)CCl)c(C)n1CC1COc2ccccc2O1 (configuration not stated),37.5 µM (active)
17,CC1(N2CCOCC2)CC2(O)C(=[N+]1[O-])CCc1nonc12 (configuration not stated),24.9 µM (active)
18,CCCCCCCCCCOC(=O)Cn1c(COc2ccc(C)cc2)[n+](C)c2ccccc21,16.1 µM (active)
19,O=[N+]([O-])c1c(NCCO)cc(Sc2nc3ccccc3s2)c2nonc12,0.766 µM (active)
20,COc1ccc(C(CCN(Cc2ccc(OC)c(OC)c2)C(=O)CCl)c2ccccc2)cc1 (configuration not stated),0.326 µM (active)
21,COc1ccc(-c2[nH]nc3c2C(c2ccncc2)C(C#N)=C(N)O3)cc1 (configuration not stated),21.3 µM (active)
22,N#Cc1c(N)n(CCOC(=O)c2ccc(Cl)cc2)c2nc3ccccc3nc12,2.69 µM (active)
23,Oc1ccc(N=Cc2sc3ccccc3c2Cl)cc1,> 38 µM (inactive)
24,Cc1nc2ccccc2nc1N/N=C/c1ccc(O)cc1O,> 38 µM (inactive)
25,CCCCOC(=O)CNc1nnc(SCC(=O)OCC)[nH]c1=O,11.3 µM (active)
26,COc1ccc(-c2csc(Nc3ccc(O)cc3)n2)cc1,> 38 µM (inactive)

row,SMILES,EC50
1,COc1ccc2c(c1)C(=C(C#N)C#N)C(=O)N2CCc1ccccc1,> 38 µM (inactive)
2,O=C(CCCN1C(=O)/C(=C/c2ccccc2)SC1=S)Nc1ccc(O)cc1,> 38 µM (inactive)
3,O=C1CC(c2ccccc2)=NN1c1ccc([N+](=O)[O-])cc1,15.8 µM (active)
4,O=C(Oc1ccc(Br)cc1C(=S)N1CCOCC1)c1cccc([N+](=O)[O-])c1,> 38 µM (inactive)
5,NC1=NN(c2cccc(C(=O)O)c2)C(=O)C1,31.6 µM (active)
6,COc1cccc(/C=N/Nc2cc(C)nc(-c3ccccc3O)n2)c1O,> 38 µM (inactive)
7,CCCc1[nH]nc2c1C(c1ccc(OC(=O)c3ccco3)cc1)C(C#N)=C(N)O2 (configuration not stated),25.1 µM (active)
8,COC(=O)c1sc(-c2ccc(C(C)(C)C)cc2)cc1NC(=O)/C=C/C(=O)O,4.26 µM (active)
9,CN(c1ccccc1)c1ccc([N+](=O)[O-])c2nonc12,20.3 µM (active)
10,CN1CCc2nc(SC(C(=O)O)c3ccccc3)c(C#N)c(-c3cccs3)c2C1 (configuration not stated),31.1 µM (active)
11,CCOC(=O)C1=C(c2ccc(OC)cc2)C(=O)c2ccccc2C1=O,6.35 µM (active)
12,CCc1ccc(C2C(C#N)=C(N)Oc3n[nH]c(CC(=O)OC)c32)cc1 (configuration not stated),36.3 µM (active)
13,O=C(Nc1ccccc1Cl)/C(Cl)=C(\Cl)S(=O)c1ccccc1 (configuration not stated),1.31 µM (active)
14,Cc1ccc(N(Cc2cc(=O)[nH]c3ccccc23)C(=O)CCl)cc1,0.148 µM (active)
15,COc1ccccc1-n1nnnc1S(=O)(=O)Cc1ccc(Cl)cc1,27.2 µM (active)
16,O=S(=O)(Nc1ccc(O)c2ccccc12)c1ccc(OC(F)(F)F)cc1,0.19 µM (active)
17,COc1ccc(/C=C2/C(=O)N(c3ccccc3)N=C2C)c(OC)c1,21.7 µM (active)
18,CC(C)OC(=O)CN1C(=O)C(=O)c2ccccc21,22.5 µM (active)
19,Cc1[nH]n(C)c(=O)c1C(=O)c1c(-c2c(Cl)cccc2Cl)noc1C,12.1 µM (active)
20,COc1ccc(-c2nnc(SC(=O)N3c4ccccc4Sc4ccccc43)o2)cc1,0.551 µM (active)
21,Cc1cc2[nH]ncc2cc1NC(=S)NC(=O)c1ccccc1,> 38 µM (inactive)
22,CCOC(=O)c1c(C)[nH]c2c1-c1ccccc1C(=O)C2=O,2.58 µM (active)
23,Oc1c(Cl)cc(Cl)c(Cl)c1Cc1c(O)c(Cl)cc(Cl)c1Cl,7.06 µM (active)
24,O=C(c1ccc(Cl)cc1)n1cnc2ccccc21,22.1 µM (active)
25,NC(=O)CC[C@@H]1NC(=O)[C@H](CO)NC(=O)c2cc([N+](=O)[O-])cc(I)c2NCC[C@@H](C(N)=O)NC1=O,22.5 µM (active)
26,Cc1ccccc1C(CC(=O)c1cccs1)C(C#N)C#N (configuration not stated),2.18 µM (active)

row,SMILES,EC50
1,CCOc1c(Br)cc(/C=C2\C(=O)N(CCC#N)N=C2C)cc1OC,3.7 µM (active)
2,C=CS(=O)c1sc(Cl)c(N2CCOCC2)c1[N+](=O)[O-] (configuration not stated),24.9 µM (active)
3,Cc1nn(Cc2ccccc2)c2c1C(c1ccccc1)C(C#N)=C(N)O2 (configuration not stated),15.2 µM (active)
4,O=C(O)CSc1c2c(nc3cc(C(=O)Nc4cccc(C(F)(F)F)c4)ccc13)CCCC2,15.6 µM (active)
5,CCCc1[nH]nc2c1C(c1ccc(Br)s1)C(C#N)=C(N)O2 (configuration not stated),17.8 µM (active)
6,CCN(CC)c1ccc2oc(=O)c(C)nc2c1,13.6 µM (active)
7,CCCCCCCCCCOC(=O)Cn1c(COc2cccc(OC)c2)[n+](C)c2ccccc21,10.4 µM (active)
8,COc1ccc(C(=O)NC(=S)NNC(=O)CCc2ccccc2)cc1,> 38 µM (inactive)
9,COc1ccc(C2C(C#N)=C(N)Oc3n[nH]c(C)c32)cc1CN1CCN(c2ccc(F)cc2)CC1 (configuration not stated),23 µM (active)
10,O=C(Cc1cc(=O)[nH][nH]1)N/N=C/c1ccccc1[N+](=O)[O-],10.3 µM (active)
11,CCOc1ccc(C(c2c(C)[nH][nH]c2=O)c2c(C)[nH][nH]c2=O)cc1OCC,0.386 µM (active)
12,CSc1nnc(NC(=O)c2nc(S(=O)(=O)Cc3ccc(C)cc3)ncc2Cl)s1,17 µM (active)
13,CCOC(=O)N1CCC(c2cc(=O)n(-c3ccccc3)[nH]2)CC1,7.17 µM (active)
14,CC1=NNC(=O)C1Cc1c(Cl)cccc1Cl (configuration not stated),3.71 µM (active)
15,Cc1ccc(SCC2=NNC(=O)C2)cc1,6.33 µM (active)
16,CC(=O)C12CC(C)=C(C)CC1CC1C3CCC4=CC(=O)CCC4(C)C3CCC12C (configuration not stated),> 38 µM (inactive)
17,O=C(CCl)N(Cc1cccc([N+](=O)[O-])c1)c1cccc(Cl)c1,3.06 µM (active)
18,CC(CCn1cccn1)NC(=O)CCc1nnc(CCc2ccccc2)o1 (configuration not stated),> 38 µM (inactive)
19,Cc1oc2c(c1C(=O)N1CCOCC1)C(=O)c1ccccc1C2=O,3.63 µM (active)
20,Cc1ccc(CNC(=O)CCN2C(=O)[C@@H]3Cc4ccccc4CN3C2=O)cc1,> 38 µM (inactive)
21,COc1ccc(S(=O)(=O)/N=C2\C=C(NS(=O)(=O)c3ccccc3)C(=O)c3ccccc32)cc1,3.05 µM (active)
22,O=C(Nc1ccccc1)c1nnsc1S(=O)(=O)c1ccc(Cl)cc1,11.7 µM (active)
23,Cc1ccc(Nc2cc(C)nc3c(C)ccc([N+](=O)[O-])c23)cc1,12 µM (active)
24,Cc1cccc(CS(=O)(=O)c2ncc(Cl)c(C(=O)Nc3ccc(F)cc3)n2)c1,2.65 µM (active)
25,O=C1/C(=C/c2ccc3c(c2)OCO3)CCC/C1=C\c1ccc2c(c1)OCO2,> 38 µM (inactive)
